According to PubChem BioAssay (Tox21):
Values joined by “and” are separate entries in the source; they are usually repeats but may differ in a detail not shown here. Identical values can stand only once. Results filed as inconclusive are left out. More than one record can exist for a structure, and the calls need not agree. Active and inactive are the calls of the source. Unless noted, the call rests on the fitted dose curve; in most records, active means well fitted curve in the direction sought with a large enough effect in the repeat runs; inconclusive means weak or mixed curves; inactive means no such curve, though single readings can be large; an effect the other way counts as inactive or inconclusive.

Tests used:
[1] = qHTS assay to identify small molecule antagonists of the glucocorticoid receptor (GR) signaling pathway - cell viability counter screen (AID 720693); details: GR-bla HeLa viability, CellTiter-Glo luminescence, 18 h, with 5 nM dexamethasone present; series mostly up to 58.5 µM; further: nearly all actives have a fitted effect of over 55% in size; further: potency means the concentration at half of the fitted maximal effect
[2] = qHTS assay for identifying genotoxic compounds that show differential cytotoxicity against isogenic chicken DT40 cell lines with known DNA damage response pathways - wild type cell line (AID 743012); details: DT40 wild type chicken cells viability, CellTiter-Glo, 40 h; series mostly up to 68.4 µM; further: nearly all actives have a fitted effect of over 60% in size; further: potency means the concentration at half of the fitted maximal effect
Summary of the method: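 Viability by ATP luminescence (CellTiter-Glo, 30 min RT) after 40 h compound treatment at 37 C/5% CO2, using 300 parental DNA repair-proficient DT40 cells per well.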

[3] = qHTS assay for identifying genotoxic compounds that show differential cytotoxicity against isogenic chicken DT40 cell lines with known DNA damage response pathways - Rev3 mutant cell line (AID 743014); details: chicken DT40 Rev3-/- viability, CellTiter-Glo, 40 h; series mostly up to 68.4 µM; further: nearly all actives have a fitted effect of over 55% in size; further: potency means the concentration at half of the fitted maximal effect
[4] = qHTS assay for identifying genotoxic compounds that show differential cytotoxicity against isogenic chicken DT40 cell lines with known DNA damage response pathways - Rad54/Ku70 mutant cell line (AID 743015); details: DT40 Rad54/Ku70 mutant viability, CellTiter-Glo, 40 h; series mostly up to 66.8 µM; further: nearly all actives have a fitted effect of over 60% in size; further: potency means the concentration at half of the fitted maximal effect
[5] = qHTS assay to identify small molecule antagonists of the androgen receptor (AR) signaling pathway - cell viability counter screen (AID 743033; further: nearly all actives have a fitted effect of over 45% in size; further: potency means the concentration at half of the fitted maximal effect); details: AR-bla HEK293 viability, CellTiter-Glo luminescence, 16 h; series mostly up to 58.5 µM
[6] = molecular target: Androgen receptor (Homo sapiens) (UniProt P10275); experiment: qHTS assay to identify small molecule antagonists of the androgen receptor (AR) signaling pathway (AID 743035; active means well fitted inhibition curve with a large enough effect in the signal ratio in the repeat runs, not every such curve was filed as active; the % refers to the signal ratio; further: potency means the concentration at half of the fitted maximal effect); details: HEK293 AR-UAS-bla, R1881-stimulated, beta-lactamase FRET, 16 h; series mostly up to 58.5 µM
Summary of the method: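 Antagonist mode: AR-bla HEK293 cells co-treated with test compounds and agonist R1881 for 16 h at 37C, 5% CO2. Beta-lactamase activity read as FRET fluorescence after 2 h room-temperature substrate loading.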

[7] = molecular target: Androgen receptor (Homo sapiens) (UniProt P10275); experiment: qHTS assay to identify small molecule agonists of the androgen receptor (AR) signaling pathway (AID 743036; active means well fitted activation curve with a large enough effect in the signal ratio in the repeat runs, with a control signal flat, not every such curve was filed as active; the % refers to the signal ratio); details: HEK293 AR-UAS-bla GripTite, beta-lactamase FRET ratio, 16 h; series mostly up to 62.4 µM
Summary of the method: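 Fluorescence from a beta-lactamase FRET substrate served as read-out in AR-UAS-bla GripTite HEK293 cells. Cells were treated with DMSO-dissolved compounds for 16 h at 37C, then with LiveBLAzer B/G substrate for 2 h at room temperature.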

[8] = molecular target: Androgen receptor (Homo sapiens) (UniProt P10275); experiment: qHTS assay to identify small molecule agonists of the androgen receptor (AR) signaling pathway using the MDA cell line (AID 743040; further: nearly all actives have a fitted effect of over 20% in size); details: MDA-kb2 AR-luc cells, MMTV luciferase, 16 h, stronger effect = higher value; series mostly up to 70.3 µM
Summary of the method: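 Stable MMTV-luciferase reporter in MDA-kb2 cells; note the promoter carries GR as well as AR response elements. 16 h compound treatment, 37C, 0% CO2; ONE-Glo luminescence endpoint.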

[9] = qHTS assay to identify small molecule antagonists of the androgen receptor (AR) signaling pathway using the MDA cell line - cell viability counter screen (AID 743041; further: nearly all actives have a fitted effect of over 45% in size; further: potency means the concentration at half of the fitted maximal effect); details: MDA-kb2 viability, CellTiter-Fluor, 16 h, cells co-treated with R1881 androgen agonist; series mostly up to 70.3 µM
Summary of the method: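 Using the breast carcinoma line MDA-kb2 AR-luc, test chemicals were co-incubated with R1881 for 16 h; CellTiter-Fluor reagent, added at 15.5 h, provided a fluorescence measure of live cells.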

[10] = molecular target: Androgen receptor (Homo sapiens) (UniProt P10275); experiment: qHTS assay to identify small molecule antagonists of the androgen receptor (AR) signaling pathway using the MDA cell line (AID 743042; further: potency means the concentration at half of the fitted maximal effect; nearly all actives have a fitted effect of over 55% in size); details: MDA-kb2 AR-luc, MMTV luciferase, R1881 antagonist, 16 h; series mostly up to 70.3 µM
Summary of the method: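 Antagonist mode: compounds plus R1881 agonist added to MDA-kb2 AR-luc cells, incubated 16 h at 37C. Luciferase reporter luminescence quantified, with multiplexed CellTiter-Fluor readout for cell viability.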

Measured: Potency

Sequence of Androgen receptor (Homo sapiens) (P10275 whole entry, looked up): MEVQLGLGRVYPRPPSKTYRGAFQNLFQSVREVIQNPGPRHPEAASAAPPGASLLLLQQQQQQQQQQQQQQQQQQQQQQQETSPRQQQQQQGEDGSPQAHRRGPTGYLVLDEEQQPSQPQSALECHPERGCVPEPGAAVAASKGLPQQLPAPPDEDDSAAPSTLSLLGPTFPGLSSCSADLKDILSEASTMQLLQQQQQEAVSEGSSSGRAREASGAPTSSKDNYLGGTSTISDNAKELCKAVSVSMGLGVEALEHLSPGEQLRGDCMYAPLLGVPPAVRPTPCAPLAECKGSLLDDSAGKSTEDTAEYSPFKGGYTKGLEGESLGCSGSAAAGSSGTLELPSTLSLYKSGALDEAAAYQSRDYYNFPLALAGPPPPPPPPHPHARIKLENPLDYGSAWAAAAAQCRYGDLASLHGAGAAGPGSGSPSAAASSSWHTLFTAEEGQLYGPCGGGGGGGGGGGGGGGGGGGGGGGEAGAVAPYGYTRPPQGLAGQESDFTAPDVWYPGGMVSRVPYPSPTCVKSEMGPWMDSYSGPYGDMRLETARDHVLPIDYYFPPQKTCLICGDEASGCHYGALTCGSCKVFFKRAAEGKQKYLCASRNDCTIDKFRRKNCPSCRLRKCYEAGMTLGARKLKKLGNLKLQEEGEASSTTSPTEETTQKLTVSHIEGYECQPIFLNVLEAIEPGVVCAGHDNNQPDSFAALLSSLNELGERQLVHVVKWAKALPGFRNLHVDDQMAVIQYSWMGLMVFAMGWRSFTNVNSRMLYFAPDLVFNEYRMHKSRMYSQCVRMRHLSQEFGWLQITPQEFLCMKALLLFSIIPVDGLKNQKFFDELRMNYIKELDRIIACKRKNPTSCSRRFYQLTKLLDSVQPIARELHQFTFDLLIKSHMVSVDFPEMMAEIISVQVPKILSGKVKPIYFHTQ

BrCCCBr
not listed: [10]
inactive: all other assays above

CCC(C)Br (centres undefined)
inactive: [1] | [2] | [3] | [4] | [5] | [9]

C#CCO
inactive: [1] | [2] | [3] | [4] | [5] | [9]

O=C(O)[C@H](O)[C@@H](O)C(=O)O
inactive: [1] | [2] | [3] | [4] | [5] | [9]

[C-]1=CC=CC1.[Cl][Zr+2][Cl].c1cc[cH-]c1
inactive: [1] | [2] | [3] | [4] | [5] | [9]

O=C(NC(=O)c1c(F)cccc1F)Nc1ccc(Oc2ccc(C(F)(F)F)cc2Cl)cc1F
inactive: [1]
active: [2] 4.33 µM | [3] 21.7 µM | [4] 3.86 µM

OCC(Br)CBr (centres undefined)
inactive: [1] | [2] | [3] | [4]

CC(C)N(C(=O)SC/C(Cl)=C/Cl)C(C)C
inactive: [1] | [2] | [3] | [4] | [5] | [9]

Cc1cnc2c(C(=O)O)c(Cl)ccc2c1
inactive: [1] | [2] | [3] | [4] | [5] | [9]

Brc1ccc(Oc2ccc(Br)cc2Br)c(Br)c1
inactive: [1] | [2] | [3] | [4] | [5] | [9]

COc1ccc(Cc2nccc3cc(OC)c(OC)cc23)cc1OC
active: [2] 4.03 µM | [3] 9.02 µM | [4] 7.17 µM
inactive: [1] | [5] | [7] | [8]

S=C=Nc1ccccc1
not listed: [10]
inactive: all other assays above

ClC(Cl)C(Cl)(Cl)Cl
inactive: [1] | [2] | [3] | [4] | [5] | [9]

CNC(C)(C)Cc1ccccc1
inactive: [1] | [2] | [3] | [4] | [5] | [9]

CC(=O)[O][Pb]([c]1ccccc1)([c]1ccccc1)[c]1ccccc1
active: [1] 0.776 µM | [2] 0.154 µM | [3] 0.122 µM | [4] 0.122 µM | [5] 0.549 µM | [9] 1.72 µM
inactive: [8]

O=C1C[C@@H]2OCC=C3CN4CC[C@]56c7ccccc7N1[C@H]5[C@H]2[C@H]3C[C@H]46
active: [2] 26.6 µM
inactive and 26.6 µM (active): [3]
inactive and 29.8 µM (active): [4]
inactive: [1] | [5] | [9]

Cc1nn(-c2cc(NS(C)(=O)=O)c(Cl)cc2Cl)c(=O)n1C(F)F
not listed: [6] | [7] | [10]
inactive: all other assays above

Oc1ccc(Cl)c(Cl)c1
inactive: [1] | [2] | [3] | [4] | [5] | [9]

Nc1nc(N)nc(Cl)n1
inactive: [1] | [2] | [3] | [4] | [5] | [9]

N#Cc1sc2c(=O)c3ccccc3c(=O)c=2sc1C#N
active: [1] 0.49 µM | [2] 1.37 µM | [3] 0.433 µM | [4] 0.77 µM | [5] 13.8 µM | [6] 9.77 µM | [9] 1.37 µM | [10] 0.306 µM
inactive: [8]

CCC[CH2][Sn]([CH2]CCC)([CH2]CCC)[CH2]CCC
active: [1] 54.9 µM | [2] 7.7 µM | [3] 21.7 µM | [4] 8.63 µM | [5] 43.6 µM | [9] 61.1 µM

C[N+]1(C)[C@@H]2CC[C@H]1CC(OC(=O)C(CO)c1ccccc1)C2 (some centres undefined)
inactive: [1] | [2] | [3] | [4] | [5] | [9]

N#CC(C#N)=NNc1cccc(Cl)c1
active: [1] 6.92 µM | [2] 2.73 µM | [3] 2.73 µM | [4] 2.43 µM | [5] 2.45 µM | [9] 4.86 µM
inactive: [8]

COC(=O)c1cc(Oc2ccc(Cl)cc2Cl)ccc1[N+](=O)[O-]
active: [2] 9.69 µM | [3] 12.2 µM | [4] 24.3 µM
inactive: [1] | [5] | [9]

COC(=O)/C=C(\C)OP(=O)(OC)OC
active: [3] 24.3 µM
inactive: [1] | [2] | [4] | [5] | [9]

O=C(Nc1ccc(F)cc1F)c1cccnc1Oc1cccc(C(F)(F)F)c1
inactive: [1] | [2] | [3] | [4] | [5] | [9]

CC(C)(C)c1ccc(OP(=O)(Oc2ccccc2)Oc2ccccc2)cc1
active: [2] 61.5 µM | [3] 27.5 µM | [4] 19.4 µM
inactive: [1]
